The record followed here is PubChem BioAssay AID651994 (Sanford-Burnham Center for Chemical Genomics, 2013).

The campaign covered roughly 2,500 compounds. About 790 (32%) were called active.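 How the source made its calls: active means mean cytotoxicity at 5 µM above about 25% (limit read from the data); inactive means the rest.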 The list is a sample of the results.

The nature of the assay: cytotoxicity in Sufu-KO-LIGHT cells, confirmation, cytotoxicity control for Gli-SUFU antagonist project, cell-based, ATP luminescence, single concentration (AID 651994).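 Further: cells exposed to compound overnight for roughly 16 to 18 hours; plate controls were DMSO wells with cells for no effect and medium without cells for full effect.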 The conditions noted are these: at 5 µM, stronger effect = higher value.
`O=C(Nc1cc2c3c(c1)C1CCCC1CN3CC1CCCC21)c1ccc([N+](=O)[O-])cc1` (stereo not drawn): the cytotoxicity is 29.3% (active).

Take `O=C(CN1CCN(S(=O)(=O)c2cc(Cl)ccc2Cl)CC1)c1ccc(O)c(O)c1`: the cytotoxicity is 14.6% (inactive). Then `CN(C)c1cc[n+](Cc2ccccc2)cc1`, with 33.3% (active). With `C=CCOc1nc2c(c(=O)n(C)c(=O)n2C)n1Cc1ccc(Cl)cc1Cl`, the cytotoxicity is 26.7% (active).

As to `CCC1CCCCN1CCCNC(=O)Cn1nc(-c2ccccc2)ccc1=O` (stereo not drawn), the cytotoxicity was 20.3% (inactive). As for `O=C(NC1CCN(C(=S)Nc2ccc(Cl)cc2)CC1)C1CCCCC1`, the cytotoxicity is 2.7% (inactive). For the compound `CC(C)OCC(O)CN1CCN(C(c2ccccc2)c2ccccc2)CC1` (stereo not drawn), the cytotoxicity was 16.3% (inactive). For `Cn1c(=O)c2c(nc(NCCc3ccccc3)n2Cc2ccccc2)n(C)c1=O`, the cytotoxicity is 34.7% (active). To `CC(=O)N1CCCc2cc(S(=O)(=O)N3CCCC(C(=O)N4CCN(c5cccc(Cl)c5)CC4)C3)ccc21` (stereo not drawn) belongs 24.2% (inactive); to `COc1ccccc1C1C2=C(COC2=O)Nc2cc3c(cc21)OCO3` (stereo not drawn), 50.9% (active); to `CCc1ccc(C2C(C#N)=C(N)N(N3CCOCC3)C3=C2C(=O)CC(C)(C)C3)s1` (stereo not drawn), 25.2% (active). In the case of `CCn1c(SCc2ccccc2)nc2cc(OC)c(OC)cc2c1=O`, the cytotoxicity is 23.5% (inactive). As for `COc1ccc(C(=O)NCc2nnc(SCCOc3ccccc3)n2C)cc1`, the cytotoxicity is 10.2% (inactive). As to `CC1CC2=C(CC1/C=N/NC(N)=S)C(C)(C)CCC2` (stereo not drawn), the cytotoxicity was 11.9% (inactive).

Consider `c1c2c(cc3sc(N4CCCCC4)nc13)OCCO2`, for which the cytotoxicity is 51.8% (active). Consider `C=CCn1c(SCC(=O)CC(=O)OCC)nc2cc(C(=O)N3CCC(C(N)=O)CC3)ccc2c1=O`, for which the cytotoxicity is 3.69% (inactive).

Consider `CSc1ncccc1C(=O)Nc1nc2ccc(F)cc2s1`, for which the cytotoxicity is 28.1% (active).

Take `CCCCNc1nc2c(c(=O)n(C)c(=O)n2C)n1Cc1cccc(OC)c1`: the cytotoxicity is 44.5% (active). In the case of `O=C1C=C(c2ccnc3cc(Cl)ccc23)C[C@@H](c2ccc3c(c2)OCO3)C1`, the cytotoxicity is 30.6% (active). With `O=c1c2ccccc2nc2n1C(CSCc1cccc(C(F)(F)F)c1)CS2` (stereo not drawn), the cytotoxicity was 34.2% (active). On to `COC(=O)Cc1[nH]n(-c2nc3ccccc3s2)c(=O)c1C(C)=Nc1ccc(OC)cc1`, for which the cytotoxicity is 15.6% (inactive). With `COc1ccc(NS(=O)(=O)c2ccc(NC(C)=O)cc2)cc1OC`, the cytotoxicity is 14% (inactive). Regarding `Cc1cc2[nH]ncc2cc1NC(=S)NC(=O)c1ccccc1`, the cytotoxicity is 2.37% (inactive).

With `CN(C)C(CNC(=O)Cc1ccc([N+](=O)[O-])cc1)c1ccccc1` (stereo not drawn), the cytotoxicity was 15.4% (inactive).

For the compound `O=C(O)c1ccc(N/N=C/c2ccc3ncccc3c2)cc1`, the cytotoxicity was 22.3% (inactive). To `O=C(Nc1nc2ccc([N+](=O)[O-])cc2s1)c1ccc(S(=O)(=O)N2CCCc3ccccc32)cc1` belongs 23.2% (inactive); to `Cc1cc(C)c(SCCc2ccncc2)c(C)c1`, 29.5% (active); to `Nc1ccc(C(=O)N2CCN(S(=O)(=O)c3ccc(Cl)cc3)CC2)cc1[N+](=O)[O-]`, 14.4% (inactive).

As to `O=C(CN1C(=O)c2ccccc2S1(=O)=O)N1CCc2ccccc21`, the cytotoxicity was 36.9% (active). As to `O=C(Cn1cc(C(=O)C2CC2)c2ccccc21)Nc1ccccc1Cl`, the cytotoxicity is 16.3% (inactive). As for `Brc1c(CSc2nncc3ccccc23)nc2ccccn12`, the cytotoxicity was -3.37% (inactive). For `CCOC(=O)c1cnc(Nc2nc3ccccc3o2)nc1CSC(=S)N1CCCCC1`, the cytotoxicity is 20.4% (inactive). Regarding `C=CCNC(=S)/N=c1/ccccn1Cc1ccccc1`, the cytotoxicity is 22.1% (inactive). Take `CC(C)(C)c1ccc(Oc2ccc(N)cc2)cc1`: the cytotoxicity was 18.4% (inactive). Regarding `COc1cccc2cc(C(N)=O)/c(=N\NC(=O)c3ccccc3)oc12`, the cytotoxicity is 19.1% (inactive).

Regarding `COC(=O)c1ccc(CSc2nnc(N)s2)o1`, the cytotoxicity is 21.4% (inactive). In the case of `CCC(Cc1ccccc1)NC(=O)C1CCCCC1` (stereo not drawn), the cytotoxicity is 9.02% (inactive). As to `CC(=O)c1c(C)[nH]c(C(=O)OCC(=O)Nc2sc3c(c2C#N)CCCC3)c1C`, the cytotoxicity is 17.2% (inactive). On to `C/C(=N\Nc1ccc(Cl)nn1)c1ccccc1O`, for which the cytotoxicity is 23.9% (inactive). For the compound `c1ccc(-n2nnnc2N2CCOCC2)cc1`, the cytotoxicity was 10.1% (inactive). On to `CC1(C)Cc2ccccc2/C(=C/C(=O)c2ccccc2)N1`, for which the cytotoxicity was 4.12% (inactive).

Regarding `CNc1nnc(-c2ccco2)s1`, the cytotoxicity is -0.36% (inactive). Regarding `CCN1/C(=C/C(=S)Nc2ccccc2)Sc2ccccc21`, the cytotoxicity was -1.08% (inactive). Then `COc1ccc(OC)c(/C=N/NC(=O)c2ccc[n+](CC(=O)c3ccccc3)c2)c1`, with 26.3% (active); and `Cc1cc(C(=O)CSc2nc(N)cc(=O)[nH]2)c(C)n1-c1cccc(F)c1`, with 34.2% (active); and `CC[n+]1c(C)n(-c2ccccc2)c2ccc(NC(C)=O)cc21`, with 29% (active). For the compound `CCN(CC(=O)Nc1cc(Cl)ccc1C)C(=O)CSCc1ccc(C)cc1`, the cytotoxicity was 6.16% (inactive). Then `CN(NC(=O)c1ccccc1F)c1nc(C(F)(F)F)nc2ccccc12`, with 56.2% (active); and `O=C(O)CCCn1cc(NC(=O)COc2cccc(Cl)c2)cn1`, with 11.7% (inactive). Regarding `CCN(CC)S(=O)(=O)c1ccc(Cl)c(C(=O)NC(C)C(c2cccs2)N2CCCC2)c1` (stereo not drawn), the cytotoxicity was 13.4% (inactive). Then `CCNC(=S)N(CCN(CC)CC)Cc1cc2cc3c(cc2[nH]c1=O)OCO3`, with 6.68% (inactive); and `CC1(C)CC(=O)c2c(n(S(=O)(=O)c3ccccc3)c3ccc(NS(=O)(=O)c4ccccc4)cc23)C1`, with 23.1% (inactive); and `CCCOc1ccccc1C1CC(=O)Nc2cc3c(cc21)OCO3` (stereo not drawn), with 48.1% (active). `CCOc1ccc(-n2c(O)c(/C=N/c3ccnn3Cc3ccncc3)c3ccccc3c2=O)cc1`: the cytotoxicity is 23.8% (inactive).

On to `Cc1ccc(S(=O)(=O)N2C[C@@H]3CCCC[C@@H]3[C@@H](C)[C@H]2c2cn(Cc3ccccc3)c3ccc(F)cc23)cc1`, for which the cytotoxicity is 7.61% (inactive).

In the case of `Cc1ccsc1C(=O)OCC(=O)c1cc(C)n(CC2CCCO2)c1C` (stereo not drawn), the cytotoxicity is 26.6% (active).

For the compound `Cc1ccc(NC(=O)CN(C)CC(=O)Nc2cccc(F)c2)cc1[N+](=O)[O-]`, the cytotoxicity is 29% (active).

As to `N#CC(C#N)=CN=c1ccn(Cc2ccc(Cl)cc2Cl)cc1`, the cytotoxicity was 29.5% (active). Take `CCOc1cccc(/C=N/NC(=S)NCCN2CCOCC2)c1O`: the cytotoxicity is 20.7% (inactive).

As for `Cc1ccc(C(=O)C[n+]2cc(-c3ccccc3)n3c2CCCCC3)cc1`, the cytotoxicity was 38.4% (active). Take `Cc1cccc(NS(=O)(=O)c2ccc(-c3cnc(C4CC4)o3)cc2)c1`: the cytotoxicity was 54.4% (active).

For `Cc1ccc(NC(=S)Nc2ccc(F)cc2)cc1`, the cytotoxicity was 25.1% (active). On to `CC(=O)/C(=N\Nc1ccc(Cl)cc1Cl)Sc1cccc2cccnc12`, for which the cytotoxicity is 25.7% (active). With `O=C(Nc1ccnn1C1CCN(C/C=C/c2ccc(F)cc2)CC1)C1CCCC1`, the cytotoxicity is 2.29% (inactive). `CCOC(=O)c1ccc(NC(=O)Cn2cnc3cc(C)c(C)cc32)cc1`: the cytotoxicity was 24.9% (inactive). Regarding `COc1ccccc1/C=C/CN1CCC(CO)(Cc2ccccc2)CC1`, the cytotoxicity is -4.47% (inactive). As to `CC(C)C(=O)Nc1nnc(SCC(=O)N2C(C)CCCC2C)s1` (stereo not drawn), the cytotoxicity was 1.96% (inactive).

Regarding `NC(N)=Nc1nc(-c2ccccc2)c2cc(Cl)ccc2n1`, the cytotoxicity was 27.1% (active). Then `COc1cc(C(=O)OC2CCOC2=O)c([N+](=O)[O-])cc1OC` (stereo not drawn), with 3.16% (inactive); and `CCCC1=Nc2cc(C(=O)NCc3ccco3)ccc2Sc2ccccc21`, with 53.8% (active). Take `Cc1cccc2nc(CSc3nc4[nH]ncc4c(=O)n3-c3cccc(Cl)c3)cc(=O)n12`: the cytotoxicity was 20.1% (inactive). Turning to `CC(C)(CNC(=O)c1ccc(Cl)c(S(=O)(=O)N2CCc3ccccc3C2)c1)N1CCOCC1`, the cytotoxicity was 17.5% (inactive).

As for `Cc1ccc(C)c(S(=O)(=O)N2CCN(c3ncnc4sccc34)CC2)c1`, the cytotoxicity is 69.2% (active).

Take `CC(=O)OCCC(C)C`: the cytotoxicity is -7.84% (inactive). To `O=C1/C(=C/c2ccc(F)cc2)SC(=S)N1NS(=O)(=O)c1ccccc1` belongs 16.4% (inactive); to `COc1ccccc1CNC(=O)C1CCN(c2nc3ccccc3o2)CC1`, 17.9% (inactive); to `Cc1ccc(-c2nc(CSCC(=O)NC3CCN(Cc4ccccc4)CC3)c(C)o2)cc1`, 12% (inactive). In the case of `CCOc1ccc(-n2c(O)c(/C=N/Nc3nc(C)cc(C)n3)c3ccccc3c2=O)cc1`, the cytotoxicity is 17.6% (inactive). To `CN1C(CC(=O)Nc2ccc(Br)cc2)c2ccccc2CC1(C)C` (stereo not drawn) belongs 15.7% (inactive); to `CC(=O)Nc1ccc(NC(=O)c2ccc3c(c2)C(=O)N(c2ccccc2C)C3=O)cc1`, 24.5% (inactive); to `COc1ccccc1N1CCN(Cc2cc(OC)c3c(c2)OCO3)CC1`, 22.5% (inactive). To `Cc1ccc(S(=O)(=O)NC(C)C(=O)Nc2ccccc2C(=O)N2CCCC2)cc1` (stereo not drawn) belongs 12.8% (inactive); to `O=C(Nc1cccc(S(=O)(=O)Nc2ccc(Cl)cc2)c1)c1ccc2c(c1)OCCO2`, 28.9% (active).

With `Cc1nonc1C1CCCN1C(=O)c1cc(COc2cccc(C(F)(F)F)c2)on1` (stereo not drawn), the cytotoxicity is 29.3% (active). As for `COc1ccc(Cn2c(-c3ccc(Cl)cc3)c[n+]3ccccc23)cc1`, the cytotoxicity is 15.3% (inactive). Take `COc1ccc(NC(=O)[C@H](NC(=O)[C@@H]2Cc3ccccc3CN2)c2ccccc2)cc1`: the cytotoxicity was 6.92% (inactive). With `CCN(CC)CCNC(=O)c1ccc(NC(=O)c2cc(-c3ccncc3)nc3ccccc23)cc1`, the cytotoxicity was 16.3% (inactive). As to `N#Cc1ccc(C(=O)Nc2nc(-c3cccs3)c(C(=O)C(F)(F)F)s2)cc1`, the cytotoxicity was 32.7% (active). Take `O=C(C[C@H]1C/C=C\C[C@@H](NC(=O)OCC2c3ccccc3-c3ccccc32)C(=O)O[C@@H](c2ccccc2)CNC1=O)N[C@H](CO)Cc1ccccc1`: the cytotoxicity is 18.6% (inactive). With `CC(=O)Nc1cccc(OCC(=O)/C=C2\N(C)c3ccccc3C2(C)C)c1`, the cytotoxicity was 23.9% (inactive). For the compound `CCc1c(C)[nH]c(=S)c(C#N)c1C`, the cytotoxicity was 9% (inactive). Take `Cc1ccc(-c2nc3c(cnn3-c3ccccc3)c(=O)o2)cc1`: the cytotoxicity was 8.43% (inactive). Regarding `CCN(CCO)C(=S)Nc1cc(C(=O)OC)ccc1C(=O)OC`, the cytotoxicity is 18.2% (inactive).
